Screening data: PubChem, several laboratories
ERa coact pot = enhancers of ERα–SRC-1 coactivator binding, primary screen, biochemical, TR-FRET, ERα LBD, low estradiol. AID 639, 2007. coactivator binding (% of control), % at 25.6 µM. actives 1.3% (n = 86,000). TR-FRET ERalpha-LBD/SRC-Cy5 coactivator binding, 2 h; 100 = basal binding, no effect. Estrogen receptor (Homo sapiens), P03372; in the data active = activity above about 200%;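 also: binding measured in presence of low estradiol as agonist stimulus; 0% = peptide alone without receptor and 100% = receptor with peptide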
Target sequence (P03372 whole entry, looked up, the tested form may be a part): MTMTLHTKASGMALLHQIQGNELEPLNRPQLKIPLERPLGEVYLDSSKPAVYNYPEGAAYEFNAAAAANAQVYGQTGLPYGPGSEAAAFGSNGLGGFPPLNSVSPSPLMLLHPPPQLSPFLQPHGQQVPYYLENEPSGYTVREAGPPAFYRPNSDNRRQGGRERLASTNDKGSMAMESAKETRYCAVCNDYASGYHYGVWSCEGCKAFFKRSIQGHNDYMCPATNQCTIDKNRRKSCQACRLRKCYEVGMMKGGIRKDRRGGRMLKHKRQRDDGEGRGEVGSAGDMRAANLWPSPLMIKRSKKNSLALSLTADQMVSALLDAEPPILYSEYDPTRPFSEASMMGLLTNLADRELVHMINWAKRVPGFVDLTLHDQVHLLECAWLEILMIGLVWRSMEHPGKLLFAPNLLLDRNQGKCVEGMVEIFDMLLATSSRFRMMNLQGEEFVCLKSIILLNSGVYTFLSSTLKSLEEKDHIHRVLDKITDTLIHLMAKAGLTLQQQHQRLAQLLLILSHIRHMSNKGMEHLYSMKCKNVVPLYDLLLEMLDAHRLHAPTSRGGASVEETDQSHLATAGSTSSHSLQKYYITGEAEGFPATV
Candida biofilm = clotrimazole potentiators killing Candida biofilms, primary screen, with clotrimazole, Alamar Blue | C. albicans biofilm + clotrimazole | inhibition, % at 6 µM | actives 0.14% (n = 85,000) | AID 834, 2007;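 active = inhibition above 20%; inactive = inhibition below 20%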;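 also: preformed 24 hr biofilms exposed to compound for 48 hr; 0% = biofilm without compound and 100% = blank killed by clotrimazole plus chlorhexidine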
ERb SRC1 inh = inhibitors of ERβ-SRC1 coactivator interaction, primary screen, biochemical, TR-FRET, ERβ LBD, SRC-1 peptide; Estrogen receptor beta (Homo sapiens), Q92731; inhibition, % at 25.6 µM; actives 1.3% (n = 86,000); TR-FRET ER-beta LBD / SRC1-Cy5 peptide binding; receptor agonist-loaded with 1 µM estradiol; AID 633, 2007;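 active = compounds whose percent inhibition of the receptor-coactivator binding signal exceeds about 50% in the single-dose screen, limit read from the data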;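 also: 0% = receptor plus peptide wells without compound and 100% = peptide-only wells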
E-sel TNF inh = E-selectin induction blockers in HUVEC – imaging, immunofluorescence, high content, primary screen. actives 0.71% (n = 120,000). inhibition, % at 2 µM. HUVEC TNFa-induced E-selectin immunofluorescence;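 active = inhibition above the batch mean plus 3 SD, and confirmed as a hit on visual image review, cut at about 43% in these data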;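 also: 0% = TNF-stimulated DMSO wells and 100% = unstimulated control wells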
ERa coact inh = ERα–SRC-1 coactivator interaction inhibitors, primary screen, biochemical, TR-FRET, ERα LBD, estradiol-bound; Estrogen receptor (Homo sapiens), P03372; TR-FRET ER-alpha LBD / SRC-1 peptide; inhibition, % at 25.6 µM; actives 1.7% (n = 86,000); AID 629, 2007; in the data active = inhibition above about 50%;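 also: 0% = receptor plus peptide control and 100% = peptide only without receptor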
cytoskel mod = modifiers of F-actin cytoskeleton organization, primary screen, imaging, HUVEC, phalloidin staining, high-content imaging; HUVEC TNFa F-actin phalloidin imaging; inhibition, % at 2 µM; actives 0.18% (n = 91,000);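 active = inhibition above the batch mean plus 3 SD and confirmed as a hit by visual image inspection, cut at about 30% in these data, passing the limit was not always enough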
An asterisk follows results filed as active; u = inconclusive; x = no result given; [ ] = another dose, or the depositor's remark. Hits are enriched below; roughly 2.9% of the tested compounds scored in any of these assays.

SMILES	ERa coact pot	Candida biofilm	ERb SRC1 inh	E-sel TNF inh	ERa coact inh	cytoskel mod
CCC(C)NC(=O)C(=O)NCC1CCCN1CC (stereo not given)	x	x	x	10	x	x
C/C(=N/NC(=O)c1cccs1)c1ccc(NC(=O)COc2ccc(Cl)cc2)cc1	x	x	x	0	x	-20
O=C(CCSc1nnc2scc(-c3ccccc3)n12)Nc1nc(-c2ccccc2)ns1	186	x	6	10	1	u
O=C(NCCO)c1ccc2nc(-c3ccco3)c(-c3ccco3)nc2c1	16	4	87*[fluorescence artefact?]	4	64*	-4
CCn1cc(C(=O)C(F)(F)F)c2ccccc21	x	x	x	4	x	5
O=c1cc(CN2CCN(c3ccccc3)CC2)c2cc(O)c(-c3ccccc3)cc2o1	84	4	35	x	79*[fluorescence artefact?]	22
CCCCNC(=O)OC1CCS(=O)(=O)C1 (stereo not given)	102	5	-5	-26	0	8
Cc1ccccc1OCCCC(=O)Nc1nncs1	x	x	x	-16	x	x
Cc1cc(=O)oc2cc(OCC3CC(c4ccc(Cl)cc4)=NO3)ccc12 (stereo not given)	94	-2	-7	-13	-6	-3
CCn1c(NCc2cccs2)nc2ccccc21	96	5	-11	-7	67*[fluorescence artefact?]	27
CCOC(=O)c1cc(C#N)c(SCc2cccc3ccccc23)nc1C	150	1	-13	20	-3	5
CCc1ccccc1NC(=O)CSc1nc2n[nH]c(C)c2c(=N)n1-c1cccc(OC)c1	84	5	2	54*	7	4
CCOC(=O)N1CCN(C(=O)c2ccc3c(c2)NC(=O)C(N2CCOCC2)S3)CC1 (stereo not given)	113	2	-5	x	3	-17
O=C(Cn1c(=O)oc2cc(S(=O)(=O)N3CCc4ccccc43)ccc21)NC1CCCC1	104	14	-9	x	8	1
COc1cccc(C(=O)NC2CC3CCCC(C2)N3CC(=O)Nc2ccccc2)c1 (stereo not given)	8	1	99*[fluorescence artefact?]	-10	97*[fluorescence artefact?]	-1
O=C(Cc1ccc(Cl)cc1Cl)Nc1cccc(S(=O)(=O)Nc2ccccc2F)c1	x	x	x	21	x	x
CCN(CC)c1c(-c2ccccc2)c2cc(C)ccc2[nH]c1=O	248*[fluorescence artefact?]	12	40	-11	26	x
O=C(c1ccc(Cl)cc1)c1oc2ccccc2c1CS(=O)(=O)c1ccccc1	x	x	x	-49	x	2
CCCCn1cnc2c(c1=O)c1nc3ccccc3nc1n2Cc1ccc2c(c1)OCO2	128	4	22	x	11	x
O=C(OCC(=O)N1c2ccccc2Sc2ccccc21)c1ccc[n+]([O-])c1	x	x	x	-32	x	x
CCCSc1nc(SCC(=O)NCc2ccccc2)c2c3c(sc2n1)COC(C)(C)C3	294*[fluorescence artefact?]	10	10	-12	2	-17
Cc1cc2cc(C)c(NCCNC(=O)c3cccs3)nc2cc1C	x	x	x	-11	x	x
CCOC(=O)N1CCN(C(=S)NC(=O)c2cncc(Br)c2)CC1	x	x	x	89*	x	x
COc1ccc(-c2cc(C#N)nc(N3CCN(C)CC3)n2)cc1	x	x	x	7	x	x
CSC1=N/C(=C\c2ccc(Br)o2)C(=O)S1	34	6	72*	1	69*	1
SMILES	ERa coact pot	Candida biofilm	ERb SRC1 inh	E-sel TNF inh	ERa coact inh	cytoskel mod
Cc1ccc(S(=O)(=O)NNC(=O)C2COc3ccccc3O2)cc1C (stereo not given)	x	x	x	-14	x	x
COc1ccc(-c2noc(CCC(=O)Nc3nc4ccccc4s3)n2)cc1	208*[fluorescence artefact?]	5	-2	10	14	0
COc1ccc(C)cc1-n1nnnc1SCC(=O)NC(=O)NCc1ccco1	50	5	46	17	73*	-13
CCn1c(SCC(=O)NC(C)(C)C)nnc1-c1ccccn1	91	5	-7	-4	0	14
O=C(CSc1nn(-c2ccc(F)cc2)c(=S)s1)NC(=O)NCc1ccco1	72	-1	47	36	67*[fluorescence artefact?]	-3
Cc1cccc(NC(=O)C2CCN(S(=O)(=O)c3c(C)nn(C)c3C)CC2)n1	114	1	57*	-19	2	x
COc1ccccc1CN1C(=O)c2ccncc2C1=O	98	7	71*[fluorescence artefact?]	x	-19	x
CCCn1c(CN(Cc2ccccc2)Cc2ccccc2)nc2c1c(=O)n(C)c(=O)n2C	80	25*	-11	-47	-3	x
CCc1ccc(N2CC(C(=O)Nc3cccnc3)CC2=O)cc1 (stereo not given)	104	2	-2	63*	-7	-10
C=CCNC(=O)C1CC(=O)N(c2ccc(OCC(=O)Nc3cccc(OC)c3)cc2)C1 (stereo not given)	116	9	-3	10	-12	52*
Nc1ncnc2oc(-c3ccco3)c(-c3ccco3)c12	13	7	88*[fluorescence artefact?]	-2	94*[fluorescence artefact?]	-3
COc1ccc(C(=O)Cn2nnc(-c3cccs3)n2)cc1	93	1	78*[fluorescence artefact?]	-19	1	-16
COc1ccc(-c2nnn(CC(=O)Nc3sc4c(c3C#N)CCCC4)n2)cc1	115	4	24	-12	51*[fluorescence artefact?]	-6
O=C(Cn1cccc1C(=O)c1ccccc1)NCc1ccco1	104	4	-2	x	-7	-4
O=c1c2c3nc4ccccc4nc3n(/N=C/c3ccco3)c2ncn1CCC1=CCCCC1	85	1	40	x	66*[fluorescence artefact?]	x
O=C(CSc1nc2c(cnn2-c2ccc(F)cc2)c(=O)[nH]1)Nc1nccs1	x	x	x	-11	x	x
CCCc1c(C)c2cccc(C)c2[nH]c1=O	96	5	3	-4	9	6
O=C(NNC(=O)C1CCN(S(=O)(=O)c2ccc(Cl)cc2)CC1)c1ccccc1	x	x	x	-12	x	x
Cc1cc(SCC(=O)Nc2ccccc2)nc(C)n1	112	13	-2	7	72*[fluorescence artefact?]	12
Cc1ccc(N2CC(C(=O)Nc3cccnc3)CC2=O)cc1 (stereo not given)	112	3	-1	x	0	-4
Cc1cc(C)c2nc(SCC(=O)N3CCCCC3)c(C#N)cc2c1	181	7	17	-26	-6	29
CCN(CC)c1ccc(/C=C2\C(=O)N(c3ccc([N+](=O)[O-])cc3)N=C2N2CCOCC2)cc1	94	5	-9	-23	-13	-1
COc1ccc(OC)c(NC(=O)C2CCN(Cc3cnn(-c4ccccc4)c3-n3cccc3)CC2)c1	215*	5	-9	-39	-4	2
COc1ccccc1NC(=O)Cn1cnc2c1c(=O)n(C)c(=O)n2C	112	10	5	8	4	27
CCOc1ccc2[nH]c(=O)c(CN(Cc3ccccc3)C(=O)N3CCCC3)cc2c1	x	x	x	-2	x	50*
